From PubChem BioAssay (NCATS) come the findings set out here.

Structures are written as SMILES. “And” between values parts separate entries of the source, which are not always exact repeats. Equal entries are not always repeated. Values without a mark were called inactive. Results filed as inconclusive are left out. The source made the active and inactive calls. Unless noted, the call rests on the fitted dose curve; in most records, active means well fitted curve in the direction sought with a large enough effect; inconclusive means small, poorly fitted or top-dose-only effect, or another doubt; inactive means no such curve, though single readings can be large; an effect the other way counts as inactive or inconclusive.

One assay has as its system CAOV3. The assay can be described thus: Primary qHTS to identify gynecologic anti-cancer compounds using libraries of approved drugs and bioactive compounds (AID 1345084). Further: nearly all actives have a fitted effect of over 55% in size. Further: potency means the concentration at half of the fitted maximal effect. The conditions noted are these: Gynecologic cancer cell panel viability, ATPlite luminescence, 48 h; series mostly up to 57.5 µM. In outline:
(§1)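 Five-concentration response, 48 h; readout is ATP-driven luciferase luminescence.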
On the technique in general: qHTS replaces the single test concentration by a dilution series.

The next assay relates to CASKI. The assay is described as above. The conditions noted are these: Gynecologic cancer cell panel viability, ATPlite luminescence, 48 h; series mostly up to 57.5 µM. Put shortly: as §1
For orientation: ATP-based viability assays read luminescence as a measure of living cells.

A further assay relates to Es-2. Described as above. The conditions noted are these: Gynecologic cancer cell panel viability, ATPlite luminescence, 48 h; series mostly up to 57.5 µM. In outline:
as §1

The next assay has as its system HeLa. The assay is described as above. The conditions noted are these: Gynecologic cancer cell panel viability, ATPlite luminescence, 48 h; series mostly up to 57.5 µM. In outline:
as §1

The next assay deals with Hek293T. The description is as above. The conditions noted are these: Gynecologic cancer cell panel viability, ATPlite luminescence, 48 h, control line for the selectivity index; series mostly up to 57.5 µM. In outline:
as §1

For another assay, the system named is JEG-3. The description is as above. The conditions noted are these: Gynecologic cancer cell panel viability, ATPlite luminescence, 48 h; series mostly up to 57.5 µM. In outline: as §1
The subject of the next assay is OV90. The description is as above. The conditions noted are these: Gynecologic cancer cell panel viability, ATPlite luminescence, 48 h; series mostly up to 57.5 µM. In outline:
as §1

In the next assay the test system is PA-1. The description is as above. As to conditions: Gynecologic cancer cell panel viability, ATPlite luminescence, 48 h; series mostly up to 57.5 µM. In outline:
as §1

In the next assay the test system is SKOV3. The description is as above. As to conditions: Gynecologic cancer cell panel viability, ATPlite luminescence, 48 h; series mostly up to 57.5 µM. Put shortly:
as §1

For a further assay, the system named is Tov-21-G. The description is as above. As to conditions: Gynecologic cancer cell panel viability, ATPlite luminescence, 48 h; series mostly up to 57.5 µM. In outline: as §1
In a further assay the test system is Tov112D. Described as above. The conditions noted are these: Gynecologic cancer cell panel viability, ATPlite luminescence, 48 h; series mostly up to 57.5 µM. In outline:
as §1

Assay [1] can be described thus: Drug repurposing screens with cells derived from glioblastoma tumor samples (AID 1345199). Further: nearly all actives have a fitted effect of over 40% in size. Further: potency means the concentration at half of the fitted maximal effect. On activity, negative = cell killing: on the % scale 0 is the no-effect control and ±100 the full control effect. As to conditions: GBM patient neurospheres viability, ATP luminescence, 48 h. In outline:
(§2)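 Primary testing used CD133+ neurospheres from four GBM patients, seven concentrations, 48 h exposure and ATP-based viability; confirmation added three slower-growing patient lines.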

Another assay relates to astro. Described as above. As to conditions: viability, ATP luminescence, 48 h; series mostly up to 45.9 µM. In outline:
as §2

Assay [2] in a line: qHTS assay to identify inhibitors of the type 1 interferon - major histocompatibility complex class I in skeletal muscle: Counter screen cell viability and HiBit confirmation (AID 1347412). Further: on the % scale 0 is the no-effect control and ±100 the full control effect; nearly all actives have a fitted effect of over 60% in size. As to conditions: iHSKM muscle cells + IFN-b, HiBiT or CellTiter-Glo, 24 h; Potency: HiBiT; Viability, at 45.9 µM (top of the series). Put shortly:
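Duplicate plates, pinned identically: one read for HiBiT-tagged endogenous HLA-B luminescence, the other for ATP-content viability via CellTiter Glo. Cells were genome-engineered human myoblasts given 4 ng/ml IFN-b; compounds 12-pt, 1:3 from 46 uM final; 24 hr exposure.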

Assay [3] has as its target Nuclear receptor subfamily 1 group I member 2 (Rattus norvegicus) (UniProt Q9R1A7). The assay can be described thus: qHTS assay for small molecule activators of the rat pregnane X receptor (rPXR) signaling pathway (AID 651751; call rule not given here; further: 0% is about no effect). As to conditions: rPXR reporter cells, luciferase (One-Glo), 24 h.
The mark [4] stands for this setting: at 45.9 µM (top of the series), tumour line B.
Where [5] appears, read: at 45.9 µM (top of the series), tumour line D.

Nuclear receptor subfamily 1 group I member 2 (Rattus norvegicus), sequence (Q9R1A7 whole entry, looked up): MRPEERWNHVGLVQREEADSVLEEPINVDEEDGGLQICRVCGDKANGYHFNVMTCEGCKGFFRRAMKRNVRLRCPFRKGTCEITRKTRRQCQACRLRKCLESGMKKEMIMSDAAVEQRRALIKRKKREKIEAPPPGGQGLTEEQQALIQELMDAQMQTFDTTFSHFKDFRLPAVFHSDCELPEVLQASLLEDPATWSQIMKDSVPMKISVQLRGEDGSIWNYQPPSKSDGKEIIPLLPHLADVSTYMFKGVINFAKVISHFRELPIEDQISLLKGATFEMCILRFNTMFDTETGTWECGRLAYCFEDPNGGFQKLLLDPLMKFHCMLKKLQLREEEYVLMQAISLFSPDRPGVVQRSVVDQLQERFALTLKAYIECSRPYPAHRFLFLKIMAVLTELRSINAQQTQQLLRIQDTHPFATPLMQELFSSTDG

Consider `NCCc1cc(O)c(O)cc1O`, for which the Potency result in the assay on CAOV3, in the assay with CASKI, in the assay on Es-2, in the assay on HeLa, in the assay with Hek293T and with JEG-3 was “inactive” throughout. Besides, the Potency entry in the assay on OV90, in the assay with PA-1, in the assay on SKOV3, in the assay on Tov-21-G, in the assay on Tov112D and in the assay on astro was “inactive” each time. Besides, the activity, negative = cell killing is -19% in assay [1] (setting [4]) and -22% in assay [1] (setting [5]).

On to `CC[N+]1(C)CCCC(OC(=O)C(O)(c2ccccc2)c2ccccc2)C1` (stereo unspecified), for which the Potency result in the assay with CAOV3, in the assay on CASKI, in the assay with Es-2, in the assay on HeLa, in the assay on Hek293T and in the assay on JEG-3 was “inactive” throughout. Also, the Potency entry in the assay on PA-1, with SKOV3, with Tov-21-G, with Tov112D and in the assay on astro was “inactive” each time. In addition, the activity, negative = cell killing in assay [1] (setting [4]) was -10.4%; in assay [1] (setting [5]), -8.99%.

With `N#CC(C#N)=Cc1ccc(O)c(O)c1`, the Potency entry with CAOV3, with CASKI, with Es-2, in the assay on HeLa, in the assay on Hek293T and in the assay with OV90 was “inactive” in each case. In addition, the Potency entry with SKOV3 and in the assay on Tov112D was “inactive” in each case.

Take `COc1ccc2c(c1OC)CN1CCc3cc4c(cc3C1C2)OCO4` (stereo unspecified): the Potency result in the assay on CAOV3, in the assay on Es-2, in the assay with HeLa, with JEG-3, with SKOV3 and in the assay with Tov-21-G was “inactive” throughout. Also, the Potency result in the assay on Tov112D is “inactive”.

Turning to `COc1ccc(Cc2nccc3cc(OC)c(OC)cc23)cc1OC`, the Potency result in the assay on CAOV3, in the assay with Tov-21-G and with Tov112D was “inactive” in each case. The Potency is 11.2 µM (active) in the assay on OV90, 25.1 µM (active) in the assay with SKOV3 and 10 µM (active) with astro.

As for `c1ccc(C2CC2)c(OCC2=NCCN2)c1`, the Potency entry with CAOV3, in the assay on CASKI, in the assay on Es-2, in the assay on HeLa, in the assay with Hek293T and in the assay with JEG-3 was “inactive” throughout. The Potency entry in the assay on OV90, in the assay on SKOV3, in the assay with Tov-21-G, with Tov112D and with astro was “inactive” each time. The activity, negative = cell killing is -20.7% in assay [1] (setting [4]) and -19.1% in assay [1] (setting [5]). Moreover, in [1] (tumour line A), the Potency is 11.2 µM (active).

In the case of `CC1NCCOC1c1ccccc1` (stereo unspecified), the Potency entry in the assay with CASKI, in the assay on Es-2, in the assay on HeLa, in the assay on Hek293T, with JEG-3 and with OV90 was “inactive” each time. Also, the Potency entry in the assay on PA-1, in the assay with SKOV3, in the assay on Tov-21-G, in the assay on Tov112D and in the assay on astro was “inactive” in each case. The activity, negative = cell killing in assay [1] (setting [4]) is -0.55%; in assay [1] (setting [5]) it was 7.64%; in [1] (at 46 µM (top of the series), tumour line A) it was -23.4%.

Regarding `Cc1sc2c(c1C)C(c1ccc(Cl)cc1)=N[C@@H](CC(=O)OC(C)(C)C)c1nnc(C)n1-2`, the Potency result in [2] is “inactive”.

`CC(CCc1ccccc1)NC(C)C(O)c1ccc(O)cc1` (stereo unspecified): the Potency result with CAOV3, in the assay with CASKI, with Es-2, with HeLa, in the assay with Hek293T and in the assay on JEG-3 was “inactive” throughout. In addition, the Potency entry with SKOV3, with Tov-21-G, in the assay with Tov112D and in the assay with astro was “inactive” throughout. The activity, negative = cell killing in assay [1] (setting [4]) was -9.92%; in assay [1] (setting [5]) it was 2.61%. For the same compound, in assay [1] (tumour line A), the Potency was 14.1 µM (active).

On to `CCCC1CCCCN1` (stereo unspecified), for which the Potency entry in the assay on CAOV3, with CASKI, with Es-2, with HeLa, with JEG-3 and in the assay on OV90 was “inactive” in each case. In addition, the Potency entry in the assay on PA-1, in the assay on SKOV3, in the assay with Tov-21-G, in the assay on Tov112D and in the assay on astro was “inactive” throughout. Also, the results for the activity, negative = cell killing in assay [1] (setting [4]) and in [1] (setting [5]) were -22.5% and -32.7%, respectively.

In the case of `Oc1ccc(Cl)cc1Cc1ccccc1`, the Potency result in the assay with CAOV3, in the assay with CASKI, in the assay on Es-2, in the assay on HeLa, in the assay with Hek293T and in the assay on JEG-3 was “inactive” in each case. The Potency result with PA-1, in the assay with SKOV3, in the assay on Tov-21-G and in the assay with Tov112D was “inactive” throughout. The activity, negative = cell killing in assay [1] (setting [4]) was -24.8%. Besides, the Potency in the assay on astro is 35.5 µM (active). The max response in assay [3] is 0.0184% and 1.61%.
